# Data as given in the supplement of paper PMC3334620.
# Over roughly 33,000 sequences, “E-score (-0.5 to 0.5)” has its median near -0.011; the highest 2% begin near 0.28. For the sample, the highest values were picked, then their nearest neighbours and some sequences at random.
# Biological target: T1, Gcr1 (UniProt P07261)
# T1 sequence: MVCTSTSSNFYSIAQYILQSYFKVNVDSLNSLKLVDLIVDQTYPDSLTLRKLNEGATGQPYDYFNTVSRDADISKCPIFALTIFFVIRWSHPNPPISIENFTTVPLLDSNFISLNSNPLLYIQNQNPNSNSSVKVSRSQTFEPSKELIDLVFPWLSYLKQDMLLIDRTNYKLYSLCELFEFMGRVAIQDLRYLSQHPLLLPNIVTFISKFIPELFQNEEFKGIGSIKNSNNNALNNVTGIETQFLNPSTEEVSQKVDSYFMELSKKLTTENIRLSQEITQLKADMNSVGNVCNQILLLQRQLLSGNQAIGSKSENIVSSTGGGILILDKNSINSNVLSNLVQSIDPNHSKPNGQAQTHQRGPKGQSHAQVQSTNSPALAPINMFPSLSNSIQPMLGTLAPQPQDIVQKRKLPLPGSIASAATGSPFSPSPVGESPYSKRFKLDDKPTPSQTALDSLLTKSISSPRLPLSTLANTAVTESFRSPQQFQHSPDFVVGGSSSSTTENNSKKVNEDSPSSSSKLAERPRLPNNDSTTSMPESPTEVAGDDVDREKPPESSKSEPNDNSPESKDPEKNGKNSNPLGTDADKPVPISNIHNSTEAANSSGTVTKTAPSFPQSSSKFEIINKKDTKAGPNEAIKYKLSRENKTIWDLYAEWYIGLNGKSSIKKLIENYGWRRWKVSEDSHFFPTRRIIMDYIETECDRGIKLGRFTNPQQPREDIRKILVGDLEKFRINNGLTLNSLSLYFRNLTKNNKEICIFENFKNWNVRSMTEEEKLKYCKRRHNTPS
# Assay: PBM E-score (8-mer binding enrichment) (E-score (-0.5 to 0.5)); higher = stronger / more preferred TF binding
# Conditions: protein concentration: 100 nM; construct: GST-full length
# Summary of the method: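 Yeast transcription factors, full-length or as DNA-binding domains, were expressed with a GST tag using PURExpress in vitro transcription/translation. At about 100-200 nM they were applied to universal all-10-mer Agilent arrays, double-stranded by primer extension on fresh or once-stripped slides. Fluorescent anti-GST detected bound protein, and masliner normalised the scans. E-scores for ungapped eight-base words, pooled with reverse complements, came from the Universal PBM Analysis Suite.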
row,Sequence,PBM E-score
1,GCAGTGGA,0.11
2,AGCTTCCA,0.458
3,TAGCGATA,-0.0939
4,AAGCGTCC,0.323
5,GCGAATTA,-0.00089
6,ATGGTTGC,0.274
7,AGCCAAGC,-0.0873
8,GCACTTCC,0.168
9,ATAAAGGG,0.123
10,ATTGCTAC,0.11
11,CGCCGGGC,-0.0527
12,TACCAGAA,0.34
13,CGCAGCTA,0.34
14,GGCGCCCC,0.308
15,CAGGGTGC,0.234
16,AGGGTGCG,0.0402
17,GGAGTACC,-0.0959
18,CCTGTATA,0.2
19,AATGGACG,0.143
20,CAGGGACC,0.0209
21,ACAAGAAG,0.415
22,AAGATGCA,0.0396
23,CGCTAGTC,-0.153
24,CTAGCCAC,-0.154
25,GCGGGCAA,-0.146

row,Sequence,PBM E-score
1,AGATGCTG,0.282
2,ATTTAGGA,0.286
3,TCGTCCCA,-0.0947
4,CTCCCCGC,0.196
5,CGAAGTAC,-0.022
6,GCCCAAAC,0.111
7,AACTTCCT,0.376
8,AAGCAGCG,0.135
9,CACTTCCA,0.312
10,GCGTATAC,0.156
11,GCGCACCC,-0.0278
12,GTTCATCA,0.108
13,GCGCAGAC,-0.167
14,CCCGAAAG,0.224
15,TCCGGAAA,0.172
16,AACCCGGG,0.0515
17,AACATTCG,-0.0406
18,CTGGCATC,0.304
19,CTGGCAGC,0.386
20,ACTTAACC,-0.196
21,GACACCCC,-0.0371
22,CGACGAAG,-0.219
23,ACACGCAG,0.323
24,ATCCGGAC,-0.106
25,ACGCAGCC,0.304

row,Sequence,PBM E-score
1,ACACGCAC,0.0159
2,CCCACCAG,0.0742
3,AAGCGCCT,0.0782
4,CATTGAAC,0.0331
5,AGAGGGAA,-0.176
6,AAGGCCTT,-0.343
7,TGCAGCCA,0.00515
8,AATACCGA,0.0609
9,GAGTTCCA,0.123
10,AACTACTG,-0.0124
11,ACCACAAA,0.236
12,GAGAGTGA,-0.261
13,AAGTGGAT,0.136
14,CCAGAATC,0.245
15,ACTCTTCA,-0.15
16,ACACGTGG,0.0635
17,CATCCAAC,-0.0403
18,ACGTCCAC,0.104
19,GACAGGAC,0.0783
20,AGCATCTA,0.319
21,AAGGAACT,0.0335
22,GGGTGATA,0.0068
23,GTGGGAGA,0.0205
24,AGGATCCT,0.301
25,AACCTGCA,-0.0327

row,Sequence,PBM E-score
1,CCATCCTA,0.0473
2,AGCATCTC,0.121
3,ATCTAGAT,0.0364
4,TAGACCTA,-0.0537
5,AATAGCCG,-0.0191
6,GCCATCCA,0.086
7,CGGGGTGC,0.226
8,GCCTTCGA,-0.126
9,AAGGTATC,0.158
10,CCTTCCAA,-0.0431
11,AGCTGCCA,0.385
12,ACGGTAGA,0.138
13,AGCATCCA,0.457
14,ACACGCCT,-0.087
15,CTATGCTA,-0.075
16,ACTGGAAC,0.301
17,AGTTCCTA,0.116
18,CCCCGTTC,-0.082
19,GATTAAGC,0.0627
20,CTGGACGC,0.412
21,AAGCACCG,0.0663
22,CTGGTTCA,-0.192
23,CGCATCGA,0.0887
24,CGTAGGGC,-0.108
25,AGGCCAGC,-0.196

row,Sequence,PBM E-score
1,ACCGCTTG,-0.0218
2,AGGGATGC,0.098
3,GCATCCAC,0.452
4,AGCAGCAT,-0.00516
5,CATCCAAG,-0.0862
6,CGGGCAGA,-0.0209
7,ACTGGATC,0.316
8,GCCACTGA,0.237
9,ATTTTTTG,0.228
10,ATAGAAGC,0.315
11,TCTGCCAA,0.00421
12,AGAACCAC,0.035
13,GCTATTTA,-0.162
14,TGAAACAA,0.0585
15,CGAGACGC,0.131
16,CAAGAAGA,0.354
17,CGGGCTTA,0.00411
18,AAAACCGT,0.0768
19,AGCTTCGC,0.173
20,ATGTCCCG,-0.183
21,GGCATCTA,0.347
22,GGAGCCAA,0.33
23,CGGGATAA,0.0532
24,CGCATAAA,0.0544
25,AATTTGTC,-0.00767

row,Sequence,PBM E-score
1,AGGTAAAG,-0.112
2,ACGGTTGC,-0.264
3,CGCATCTC,0.0271
4,GTCAGAAA,0.0237
5,ACGGTTCC,0.0629
6,AATACCAC,0.097
7,CCTACTAC,-0.0926
8,CAGAAGCA,0.0126
9,AACGTCTT,0.158
10,CGCCGCAG,0.103
11,CCCCTCAC,-0.0282
12,TCGCACCA,0.0244
13,CGGCGTCA,0.0965
14,CTTTCGAA,-0.0912
15,TAATAGGA,0.278
16,ACGGTGGG,0.116
17,CGAACTAC,0.00469
18,AGGACGCC,0.453
19,GGCTATGA,-0.188
20,AGATTCCC,0.265
21,AAGACGCT,0.218
22,ACTAAATC,0.0396
23,ATACGAAT,0.113
24,CCAACCAA,0.0612
25,CTCTTCAA,0.00436

row,Sequence,PBM E-score
1,ACCCACTC,0.0683
2,ACGGAGGC,-0.00955
3,ATATGCAT,-0.0625
4,ATTACAGG,0.355
5,ACCTGTGG,-0.0729
6,AAGACTCC,0.0934
7,GAAGCAGC,0.24
8,CTGGCGCA,-0.119
9,GGCTGCCC,0.272
10,AGATCTGG,0.00449
11,AATAACGT,0.00611
12,ACACCAGC,-0.126
13,AGCATCCC,0.33
14,GCGGAAGC,0.314
15,CCTCTCGC,-0.0389
16,ACTGGATA,0.108
17,AAGGTAAA,0.0141
18,AACCTAAA,0.294
19,CTATCGAC,-0.0454
20,AAGAGGAT,0.0595
21,CGGAATCA,0.0684
22,CCAGCTGC,0.218
